Results reported in article PMC5540273 (PLoS ONE, 2017).

Experiments:
Details in all cases: concentration: 1 μM, replicates: in singlicate; n = 1
JNK1 = tested on: T1, JNK1
T1 construct: gene MAPK8

JNK2 = tested on: T2, JNK2
T2 construct: gene MAPK9

JNK3 = tested on: T3, JNK3
T3 construct: gene MAPK10

KIT-autoinhibited = tested on: KIT-autoinhibited
KIT = tested on: KIT
LATS1 = tested on: LATS1
LATS2 = tested on: LATS2
LCK = tested on: LCK
LIMK1 = tested on: LIMK1
LIMK2 = tested on: LIMK2
LKB1 = tested on: T4, LKB1
T4 construct: gene STK11

LOK = tested on: T5, LOK
T5 construct: gene STK10

LRRK2 = tested on: LRRK2
LTK = tested on: LTK
LYN = tested on: LYN
LZK = tested on: T6, LZK
T6 construct: gene MAP3K13

MAK = tested on: MAK
MAP3K15 = tested on: MAP3K15
MAP3K1 = tested on: MAP3K1
MAP3K2 = tested on: MAP3K2
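Note: KINOMEscan kinase panel screen.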

| SMILES | %Inh (JNK1) | %Inh (JNK2) | %Inh (JNK3) | %Inh (KIT-autoinhibited) | %Inh (KIT) | %Inh (LATS1) | %Inh (LATS2) | %Inh (LCK) | %Inh (LIMK1) | %Inh (LIMK2) | %Inh (LKB1) | %Inh (LOK) | %Inh (LRRK2) | %Inh (LTK) | %Inh (LYN) | %Inh (LZK) | %Inh (MAK) | %Inh (MAP3K15) | %Inh (MAP3K1) | %Inh (MAP3K2) |
| --- | --- | --- | --- | --- | --- | --- | --- | --- | --- | --- | --- | --- | --- | --- | --- | --- | --- | --- | --- | --- |
| COc1cc2ncnc(Nc3ccc(OCc4ccccc4Br)c(Cl)c3)c2cc1OC.Cl [GI261590] | 15% | 10% | 0% | 0% | 3% | 8% | 3% | 57% | 0% | 3% | 0% | 96.6% | 0% | 14% | 30% | 10% | 33% | 0% | 4% | 0% |
| Cl.O=S(=O)(c1cccc(F)c1)c1ccc(Nc2ncnc3cc(Br)sc23)cc1Cl [GSK306886] | 0% | 7% | 4% | 0% | 34% | 0% | 0% | 15% | 33% | 3% | 10% | 6% | 0% | 0% | 0% | 0% | 10% | 0% | 24% | 7% |
| NC(=O)c1sc(-n2cnc3ccccc32)cc1OCc1ccccc1F [GSK1024306] | 3% | 28% | 14% | 0% | 0% | 0% | 0% | 9% | 0% | 20% | 0% | 63% | 29% | 5% | 0% | 27% | 13% | 0% | 59% | 0% |
| Cl.Fc1ccccc1COc1ccc(Nc2ncnc3ccc(-c4nnc(C(F)(F)F)o4)cc23)cc1Cl [GW424170] | 0% | 4% | 0% | 0% | 13% | 0% | 0% | 12% | 0% | 16% | 12% | 0% | 0% | 0% | 0% | 0% | 10% | 0% | 0% | 0% |
| CCCc1ccc(S(=O)(=O)NC2CCN(c3ccnc(Nc4ccc(OC)cc4)n3)C2)cc1 (stereo not drawn) [GSK1379737] | 20% | 21% | 0% | 0% | 37% | 0% | 0% | 16% | 0% | 100% | 6% | 0% | 0% | 100% | 0% | 25% | 16% | 0% | 1% | 1% |
| Fc1ccc(-c2ncn(CCCNCc3ccccc3)c2-c2ccncc2)cc1 | 34% | 48% | 57% | 4% | 19% | 30% | 34% | 40% | 10% | 7% | 27% | 19% | 0% | 0% | 22% | 12% | 5% | 10% | 15% | 0% |
| Cl.Cn1ccc(-c2cccc(Nc3ccnc4cc(-c5nccs5)ccc34)c2)n1 [GW525701] | 12% | 13% | 2% | 0% | 33% | 0% | 0% | 3% | 0% | 0% | 0% | 72% | 0% | 0% | 0% | 48% | 0% | 0% | 10% | 0% |
| Nc1nc(-c2ccccn2)c(-c2ccnc3ccccc23)s1 [GW548057] | 0% | 19% | 1% | 3% | 11% | 0% | 23% | 10% | 0% | 9% | 8% | 0% | 0% | 0% | 0% | 51% | 12% | 11% | 10% | 0% |
| Fc1cccc(COc2ccc(Nc3ncnc4sc(-c5ccc[nH]5)cc34)cc2Cl)c1 [GW707818] | 1% | 15% | 0% | 0% | 16% | 9% | 0% | 8% | 9% | 17% | 17% | 28% | 0% | 1% | 0% | 82% | 36% | 0% | 4% | 0% |
| CCC(CC)(CC)n1cnc2c(N)ncnc21 [SKF-97620] | 29% | 24% | 4% | 0% | 0% | 24% | 0% | 14% | 10% | 0% | 70% | 23% | 9% | 6% | 0% | 36% | 12% | 24% | 21% | 40% |
| CSc1ccc(NC2=C(c3ccccc3Cl)C(=O)NC2=O)cc1 [SB-342411] | 1% | 1% | 0% | 0% | 25% | 5% | 23% | 18% | 0% | 7% | 12% | 2% | 0% | 7% | 0% | 0% | 0% | 0% | 14% | 0% |
| CCc1nc(-c2cccc(C)c2)c(-c2ccnc(NC(=O)c3ccccc3)c2)s1 | 53% | 79% | 93.3% | 6% | 21% | 30% | 100% | 0% | 0% | 0% | 0% | 11% | 3% | 10% | 8% | 42% | 16% | 2% | 2% | 0% |
